PubChem BioAssay (NCATS)
Results filed as inconclusive are left out. Active and inactive are the calls of the source. The call rests on the fitted dose curve; in most records, active means well fitted curve in the direction sought with a large enough effect; inconclusive means small, poorly fitted or top-dose-only effect, or another doubt; inactive means no such curve, though single readings can be large; an effect the other way counts as inactive or inconclusive.

Target: Ubiquitin carboxyl-terminal hydrolase 1 (Homo sapiens) (UniProt O94782)
Sequence (O94782 whole entry, looked up): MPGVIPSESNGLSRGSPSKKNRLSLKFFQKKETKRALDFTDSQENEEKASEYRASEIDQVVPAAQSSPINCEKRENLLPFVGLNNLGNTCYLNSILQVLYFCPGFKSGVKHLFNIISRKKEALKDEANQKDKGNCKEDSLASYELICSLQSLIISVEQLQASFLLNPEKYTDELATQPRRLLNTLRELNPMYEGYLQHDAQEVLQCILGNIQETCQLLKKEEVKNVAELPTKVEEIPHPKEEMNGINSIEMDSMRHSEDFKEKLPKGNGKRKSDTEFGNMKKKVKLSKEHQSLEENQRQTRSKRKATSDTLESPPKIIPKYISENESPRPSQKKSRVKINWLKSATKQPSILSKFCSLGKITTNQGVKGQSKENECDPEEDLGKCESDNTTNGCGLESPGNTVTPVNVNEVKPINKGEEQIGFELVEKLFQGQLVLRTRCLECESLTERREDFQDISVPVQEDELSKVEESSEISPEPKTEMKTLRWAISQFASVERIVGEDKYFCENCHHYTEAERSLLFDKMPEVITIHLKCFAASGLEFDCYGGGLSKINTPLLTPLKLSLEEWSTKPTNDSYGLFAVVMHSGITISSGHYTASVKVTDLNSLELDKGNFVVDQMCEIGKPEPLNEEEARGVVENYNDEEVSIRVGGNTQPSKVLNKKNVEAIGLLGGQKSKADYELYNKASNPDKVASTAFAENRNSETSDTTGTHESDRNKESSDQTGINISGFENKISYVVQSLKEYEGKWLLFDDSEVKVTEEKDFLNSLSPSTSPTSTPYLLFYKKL
Assay: Inhibitors of USP1/UAF1: Pilot qHTS (AID 504865);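 further: rhodamine fluorescence freed from ubiquitin-rhodamine substrate followed over time; top concentration of the series differs between compounds; nearly all actives have a fitted effect of over 35% in size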
Settings: purified USP1/UAF1, Ub-rhodamine cleavage fluorescence; series mostly up to 54.9 µM
Summary of the method: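 1nM USP1/UAF1 + cpd, 15 min RT; start w/ Ub-Rho 150nM final; kinetic FL 480/540 nm, 6 reads q60 s. Buffer 50mM HEPES pH 7.8, 0.5mM EDTA, 1mM TCEP, 0.01% Tween-20, 0.1 mg/ml BSA.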

Potency, inactive:
Cc1nc2cnc(Oc3cccc(Cl)c3)nc2n(C2CC2)c1=O
CNc1ncncc1-c1ccccc1C(F)(F)F
CC(=O)NCCNc1nc(-c2ccc(C(=O)N(C)C)cc2)nc2ccccc12
COc1ccc(CNc2ccnc(-c3ccc(C(=O)N(C)C)cc3)n2)c(OC)c1
Clc1ccccc1-c1cc(NCCN2CCOCC2)ncn1
COc1ccc(CNc2cc(-c3cccnc3)ncn2)c(OC)c1
CCNc1ncc2nc(-c3ccc(OC)cc3)c(=O)n(CCC#N)c2n1
FC(F)(F)c1ccccc1-c1cncnc1NCc1cccnc1
COc1ncc2nc(-c3cn(C)c4ccccc34)c(=O)n(C)c2n1
CN(C)C(=O)c1ccc(-c2cncnc2NCc2ccccc2)cc1
COc1ccc(-n2c(=O)c(CCc3ccccc3)nc3cncnc32)cc1
Cc1nc2cnc(N(C)C)nc2n(-c2ccccc2)c1=O
COc1ccccc1CNc1ncncc1-c1ccc(C(=O)N(C)C)cc1
COc1ccc(CNc2ncncc2-c2ccccc2C(F)(F)F)c(OC)c1
COCCn1c(=O)c(-c2cccc(C#N)c2)nc2cnc(N3CCOCC3)nc21
CNc1ncncc1-c1ccccc1C
O=c1cnc2cnc(Oc3ccccc3)nc2n1C1CC1
COCCn1c(=O)c(-c2cccc(C#N)c2)nc2cnc(Oc3ccc(OC)cc3)nc21
O=c1c(-c2ccccc2)nc2cncnc2n1-c1ccccc1
CN(C)C(=O)c1ccc(-c2nccc(N(C)Cc3ccco3)n2)cc1
CS(=O)(=O)Nc1cccc(-c2cc(NCc3cccs3)ncn2)c1
COc1ccc(-c2nc3cnc(OC)nc3n(C)c2=O)cc1
c1ccc(CNc2ncncc2-c2cccnc2)cc1
CN(C)c1ncc2nc(-c3cccs3)c(=O)n(-c3ccccc3)c2n1
Cn1c(=O)c(-c2ccc(Cl)cc2)nc2cnc(OCc3ccccc3)nc21
COc1cccc(Cn2c(=O)c(-c3ccc(Cl)cc3)nc3cnc(N4CCN(C)CC4)nc32)c1
COc1cccc(Cn2c(=O)c(CCc3ccccc3)nc3cncnc32)c1
Cn1c(=O)c(-c2ccccc2)nc2cnc(Nc3ccccc3)nc21
COc1ncc2ncc(=O)n(C3CC3)c2n1
Cc1cnc(CNc2cc(-c3ccccc3C(F)(F)F)ncn2)cn1
CN(C)C(=O)c1ccc(-c2cncnc2NCc2cccnc2)cc1
COc1ncc2nc(-c3ccc(F)cc3)c(=O)n(CCc3ccccc3)c2n1
N#Cc1cccc(-c2nccc(-n3ccnc3)n2)c1
O=c1c(-c2ccccc2)nc2cnc(Oc3cccc(Cl)c3)nc2n1C1CC1
CNc1nc(-c2cccnc2)nc2ccccc12
Cn1cc(-c2nc3cnc(Oc4ccccc4)nc3n(Cc3cccs3)c2=O)c2ccccc21
COc1cccc(Cn2c(=O)c(-c3ccc(Cl)cc3)nc3cnc(OC)nc32)c1

Tested on: not listed separately
Assay: Primary qHTS for small molecule stabilizers of the endoplasmic reticulum resident proteome: Secreted ER Calcium Modulated Protein (SERCaMP) assay (AID 1508630)
Settings: SH-SY5Y GLuc-SERCaMP (Gaussia luciferase released on ER calcium loss) secretion, thapsigargin, luminescence; series mostly up to 38.4 µM
Summary of the method: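 GLuc-SERCaMP-expressing SH-SY5Y cells, pretreated 16 h with compound, are challenged with thapsigargin to empty ER calcium stores; after 4 h, coelenterazine is added directly to the medium and luminescence is imaged.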

outcome, inactive:
Cc1nc2cnc(Oc3cccc(Cl)c3)nc2n(C2CC2)c1=O
CNc1ncncc1-c1ccccc1C(F)(F)F
CC(=O)NCCNc1nc(-c2ccc(C(=O)N(C)C)cc2)nc2ccccc12
COc1ccc(CNc2ccnc(-c3ccc(C(=O)N(C)C)cc3)n2)c(OC)c1
Clc1ccccc1-c1cc(NCCN2CCOCC2)ncn1
COc1ccc(CNc2cc(-c3cccnc3)ncn2)c(OC)c1
O=C(CCCCCN1C(=O)c2cccc3cccc(c23)C1=O)NO
CCNc1ncc2nc(-c3ccc(OC)cc3)c(=O)n(CCC#N)c2n1
FC(F)(F)c1ccccc1-c1cncnc1NCc1cccnc1
COc1ncc2nc(-c3cn(C)c4ccccc34)c(=O)n(C)c2n1
CN(C)C(=O)c1ccc(-c2cncnc2NCc2ccccc2)cc1
COc1ccc(-n2c(=O)c(CCc3ccccc3)nc3cncnc32)cc1
Cc1nc2cnc(N(C)C)nc2n(-c2ccccc2)c1=O
COc1ccccc1CNc1ncncc1-c1ccc(C(=O)N(C)C)cc1
COc1ccc(CNc2ncncc2-c2ccccc2C(F)(F)F)c(OC)c1
COCCn1c(=O)c(-c2cccc(C#N)c2)nc2cnc(N3CCOCC3)nc21
CNc1ncncc1-c1ccccc1C
O=c1cnc2cnc(Oc3ccccc3)nc2n1C1CC1
COCCn1c(=O)c(-c2cccc(C#N)c2)nc2cnc(Oc3ccc(OC)cc3)nc21
O=c1c(-c2ccccc2)nc2cncnc2n1-c1ccccc1
CN(C)C(=O)c1ccc(-c2nccc(N(C)Cc3ccco3)n2)cc1
COc1c(O)cc2oc3cc(O)c(CC=C(C)C)c(O)c3c(=O)c2c1CC=C(C)C
CS(=O)(=O)Nc1cccc(-c2cc(NCc3cccs3)ncn2)c1
COc1ccc(-c2nc3cnc(OC)nc3n(C)c2=O)cc1
c1ccc(CNc2ncncc2-c2cccnc2)cc1
CN(C)c1ncc2nc(-c3cccs3)c(=O)n(-c3ccccc3)c2n1
Cn1c(=O)c(-c2ccc(Cl)cc2)nc2cnc(OCc3ccccc3)nc21
COc1cccc(Cn2c(=O)c(-c3ccc(Cl)cc3)nc3cnc(N4CCN(C)CC4)nc32)c1
COc1cccc(Cn2c(=O)c(CCc3ccccc3)nc3cncnc32)c1
Cn1c(=O)c(-c2ccccc2)nc2cnc(Nc3ccccc3)nc21
COc1ncc2ncc(=O)n(C3CC3)c2n1
Cc1cnc(CNc2cc(-c3ccccc3C(F)(F)F)ncn2)cn1
CN(C)C(=O)c1ccc(-c2cncnc2NCc2cccnc2)cc1
COc1ncc2nc(-c3ccc(F)cc3)c(=O)n(CCc3ccccc3)c2n1
N#Cc1cccc(-c2nccc(-n3ccnc3)n2)c1
O=c1c(-c2ccccc2)nc2cnc(Oc3cccc(Cl)c3)nc2n1C1CC1
CNc1nc(-c2cccnc2)nc2ccccc12
Cn1cc(-c2nc3cnc(Oc4ccccc4)nc3n(Cc3cccs3)c2=O)c2ccccc21
COc1cccc(Cn2c(=O)c(-c3ccc(Cl)cc3)nc3cnc(OC)nc32)c1
c1ccc(CNc2ccnc(-c3ccc4c(c3)OCO4)n2)cc1
